# Source: PubChem (several laboratories)
# An excerpt weighted towards active compounds, which were near 3.1% of everything screened.
# ABHD5 PLIN5 PPI: inhibitors of human ABHD5-perilipin-5 interaction; AID 602281; 360,000 tested, 0.78% active; Split G. princeps luciferase complementation, luminescence, 4 h; Q00G26+Q8WTS1; inhibition, % at 4 µM;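 active means inhibition above the mean inhibition across every tested compound plus 3 SD, cut at about 22% in these data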
# Target sequence (Q00G26 whole entry, looked up): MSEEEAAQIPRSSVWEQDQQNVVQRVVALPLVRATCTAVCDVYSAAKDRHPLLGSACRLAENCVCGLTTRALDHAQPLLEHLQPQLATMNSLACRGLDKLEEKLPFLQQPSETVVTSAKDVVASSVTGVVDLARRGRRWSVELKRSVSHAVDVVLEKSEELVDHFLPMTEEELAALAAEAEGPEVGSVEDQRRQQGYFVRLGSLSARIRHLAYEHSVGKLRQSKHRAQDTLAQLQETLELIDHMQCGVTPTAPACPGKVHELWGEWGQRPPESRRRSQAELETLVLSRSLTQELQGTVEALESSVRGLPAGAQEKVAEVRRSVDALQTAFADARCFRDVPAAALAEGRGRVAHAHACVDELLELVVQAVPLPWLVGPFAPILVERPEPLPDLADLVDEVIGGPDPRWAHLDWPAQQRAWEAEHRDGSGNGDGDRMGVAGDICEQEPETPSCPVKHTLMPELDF
# Target sequence (Q8WTS1 whole entry, looked up): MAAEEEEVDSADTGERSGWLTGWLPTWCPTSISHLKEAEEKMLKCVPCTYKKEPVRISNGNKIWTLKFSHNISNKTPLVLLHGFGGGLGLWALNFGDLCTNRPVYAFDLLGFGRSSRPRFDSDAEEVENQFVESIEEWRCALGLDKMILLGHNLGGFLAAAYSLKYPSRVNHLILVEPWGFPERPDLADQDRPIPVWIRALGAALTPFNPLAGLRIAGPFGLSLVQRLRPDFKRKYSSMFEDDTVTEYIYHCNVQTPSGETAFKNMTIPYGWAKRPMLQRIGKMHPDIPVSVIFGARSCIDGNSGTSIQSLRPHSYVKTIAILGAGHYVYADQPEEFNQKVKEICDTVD
# TRPM1 prom inh: inhibitors of MITF-driven TRPM1 promoter in melanoma cells. SK-MEL-5 TRPM1 promoter luciferase, 24 h. inhibition, % at 12.5 µM. 330,000 tested, 0.83% active. AID 488899;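 active means mean inhibition across replicates of 60% or more, whatever share of single replicates reaches that level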
# HIF-2a inh: inhibitors of HIF-2a; 786-0 RCC cells HIF-2a reporter, luciferase luminescence, overnight; inhibition, % at 18.8 µM; 360,000 tested, 0.72% active; AID 624352;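 active means inhibition of the luminescence signal of 40% or more relative to plate controls, in a single-dose primary screen at 18.75 µM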
# KKLEB tox: reduces viability of KKLEB cystic fibrosis airway cells; KKLEB CF airway cells viability, ATPlite luminescence, overnight; active compounds read low; cells stimulated with P. aeruginosa culture filtrate; activity change (cytotoxicity), % at 5 µM; 360,000 tested, 0.36% active; AID 602141;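 active means corrected activity change at or below -50% at 5 µM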
# Peg3 promoter: reduces Peg3 promoter-driven luciferase expression in HeLa. inhibition, % at 20 µM. AID 588405. HeLa PEG-Prom luciferase reporter, luminescence, overnight. 360,000 tested, 1.7% active;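 active means inhibition of at least 50% at 20 µM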
# CF NFkB inh: inhibitors of cystic fibrosis induced NF-kB. 360,000 tested, 0.86% active. KKLEB NF-kB-GFP reporter, PAF-induced, GFP fluorescence overnight. inhibition, % at 5 µM;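 active means at least 50% inhibition at 5 µM, scaled per plate between neutral and stimulator controls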;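 further: PAF is a Pseudomonas aeruginosa culture filtrate used as stimulus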
# ABHD5 PLIN5 conf: confirmation of human ABHD5-PLIN5 interaction inhibitors; shares compounds with ABHD5 PLIN5 PPI; biochemical ABHD5-PLIN5 interaction, luminescence; 2,200 tested, 67% active; inhibition, % at 4 µM; AID 651612; in the data active means inhibition above about 23%
# HNF4 counter: counter-screen for ABHD5-PLIN5 inhibitors: HNF4 split-luciferase. shares compounds with ABHD5 PLIN5 PPI. HNF4 dimerization, luminescence, biochemical. inhibition, % at 4 µM. 2,200 tested, 77% active;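 active means mean inhibition across replicate wells exceeding the computed hit threshold, cut at about 13% in these data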;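 further: light from luciferase halves that rejoin when HNF4 fusion proteins dimerize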
# A number is an active result; i = inactive; nt = not tested or not shown.
SMILES,ABHD5 PLIN5 PPI,TRPM1 prom inh,HIF-2a inh,KKLEB tox,Peg3 promoter,CF NFkB inh,ABHD5 PLIN5 conf,HNF4 counter
CCn1c(C)c(C)c2cc(C(=O)NCCc3ccco3)ccc21,30,i,i,i,i,i,i,16
NC(=O)C1=C[C@H](c2coc3ccccc3c2=O)C[C@H](OCCCCO)O1,23.3,i,i,i,i,i,i,i
Cc1[nH]c(=O)[nH]c(=O)c1S(=O)(=O)N1CCCCC1,29,i,i,i,i,i,i,16
Cc1cccc(NS(=O)(=O)c2cccc(C(=O)NCC(C)(C)N3CCOCC3)c2)c1,i,i,i,i,i,i,nt,nt
Oc1ccc(Cl)cc1C1=Nc2ccccc2N=C(c2ccco2)C1,i,i,i,i,i,i,nt,nt
Cc1ccc2[nH]c(=O)c(CN(Cc3ccco3)S(=O)(=O)c3c(C)ccc4nsnc34)cc2c1,25,i,i,i,i,i,33,43
O=C(COC(=O)c1cc([N+](=O)[O-])ccc1N1CCOCC1)NC1CCCCC1,i,i,i,i,i,i,nt,nt
CC(=O)Nc1ccc(NC(=O)COC(=O)/C(=C/c2ccccc2)n2nnnc2C)cc1,40,i,i,i,i,i,52,51
COc1cc(OC)c(C(=O)/C=C/c2ccccc2)c(O)c1O,38.6,i,i,i,i,i,49.6,38.3
COc1ccc(NC(=O)COC(=O)C2C3CC4OC(=O)C2C4C3)cc1 (stereo not given),i,i,i,i,i,i,nt,nt
CN1C(=O)/C(=C/c2ccc(OCc3ccccc3F)cc2)N(C)C1=S,i,i,i,i,i,i,nt,nt
CCOc1ccc(CCN2C(=S)N([C@@H](Cc3ccc(O)cc3)CN3CCC[C@@H]3CN3C(=S)NC[C@@H]3CC(C)C)C[C@@H]2CC(C)C)cc1,28,nt,i,i,i,i,i,i
COc1ccc(S(=O)(=O)Nc2ccc3c(c2)C(=O)N([C@H](C)CO)C[C@H](C)[C@@H](CN(C)S(=O)(=O)c2cccs2)O3)cc1,i,i,i,i,i,i,nt,nt
O=C(COc1ccc([N+](=O)[O-])cc1)NCc1cccnc1,i,i,i,i,i,i,nt,nt
O=C(N/N=C/c1ccco1)c1cc(-c2ccccc2)nc2ccccc12,i,i,i,i,i,i,nt,nt
CNC[C@@H]1Oc2ccc(NS(=O)(=O)c3ccc(Cl)cc3)cc2C(=O)N([C@H](C)CO)C[C@@H]1C,25,i,i,i,i,i,i,i
Cc1csc(N=Nc2ccc(N(C)C)cc2)[n+]1[O-],29,nt,i,i,i,i,26,32
Cc1nnc(SCc2ccccc2)nc1/C=C/NOCc1ccc(Cl)cc1Cl,25.5,i,i,i,i,i,i,24.9
NS(=O)(=O)c1cccc(NC(=O)COC(=O)CCCc2c[nH]c3ccccc23)c1,i,i,i,i,i,i,nt,nt
COc1ccc(Br)cc1C1=CC(=O)C[C@H](c2ccc(F)cc2)C1,i,nt,i,i,i,i,nt,nt
C=CCn1c(SCC(=O)NC2CCCC2)nc2scc(-c3ccco3)c2c1=O,43,i,i,i,i,i,36,86
COc1ccc(NC(=S)N2CCN(Cc3ccco3)CC2)c(OC)c1,23,i,i,i,i,i,i,14
O=C(Cc1ccccc1[N+](=O)[O-])NC1CC2CCC1C2 (stereo not given),i,i,i,i,i,i,nt,nt
COC(=O)[C@@]1(Cc2ccc(F)cc2)[C@H]2c3cc(C(=O)N(C)C)n(Cc4ccc(S(C)(=O)=O)cc4)c3C[C@H]2CN1C(=O)c1ccccc1,i,nt,i,nt,nt,nt,nt,nt
CCc1c(O)nc(SCC(=O)Nc2nc3ccccc3s2)n(C2CCCCC2)c1=O,i,i,i,i,i,i,nt,nt
SMILES,ABHD5 PLIN5 PPI,TRPM1 prom inh,HIF-2a inh,KKLEB tox,Peg3 promoter,CF NFkB inh,ABHD5 PLIN5 conf,HNF4 counter
Cc1ccc(/C=C/C(=O)Nc2cccc3ncccc23)o1,42.5,i,i,i,i,i,29.5,32.9
CN(CC(=O)N1CCCC1)S(=O)(=O)c1ccc(Cl)cc1,27,i,i,i,i,i,i,i
CC(C)(NS(=O)(=O)OCC(Cl)(Cl)Cl)c1ccccc1,i,i,i,i,i,i,nt,nt
CCOC(=O)c1cc2c(=O)n3ccccc3nc2n(C(C)C)c1=NC(=O)c1ccco1,41,i,i,i,i,i,i,24
COC(=O)CSc1cccc2c1C(=O)CC2c1ccccc1 (stereo not given),i,i,i,i,i,i,nt,nt
Clc1nssc1=Nc1ccc(Br)cc1,23.6,i,i,i,i,i,22.5,70.6
O=[N+]([O-])c1ccccc1S(=O)(=O)Nc1ccc(S(=O)(=O)N2CCCC2)cc1,33,i,i,i,i,i,34,48
COC(=O)c1c(NC(=S)NN2CCN(C)CC2)sc2c1CCC(C)C2 (stereo not given),25,i,i,i,107,i,i,i
COc1ccc(-c2sc(C(=O)c3ccc(Cl)cc3Cl)cc2CC(=O)O)cc1,i,i,i,i,i,i,nt,nt
Cc1ncc(N=Nc2ccccc2Cl)c(-c2ccccc2)n1,i,i,i,i,i,i,nt,nt
CCOc1cccc2sc(N(CCCN(C)C)C(=O)c3ccc(S(=O)(=O)N(C)c4ccccc4)cc3)nc12,27.1,i,i,i,i,i,i,i
COC(=O)CSc1[nH]c2ccc(F)cc2c1[N+](=O)[O-],25,i,i,i,i,i,44,83
CC(Oc1ccc(Br)cc1)C(=O)N1CCC(C(N)=O)CC1 (stereo not given),45,i,i,i,i,i,i,i
COc1cc2nc(SCc3ccc(C(F)(F)F)cc3)n(Cc3cccs3)c(=N)c2cc1OC,i,i,i,i,i,i,nt,nt
Nc1cccc(C(=O)c2ccccc2C(=O)O)c1,i,i,i,i,i,i,nt,nt
O=C(COC(=O)c1ccco1)NCc1ccc(F)cc1,i,i,i,i,i,i,nt,nt
c1cn2c(-c3ccoc3)cncc2n1,23.1,nt,i,i,i,i,34.0,35.4
CC1(C)CC(N=c2cc(-c3ccccc3)oc3ccc(Cl)cc23)CC(C)(C)N1,28.7,i,i,i,107.6,i,i,i
O=C1C(SCCO)=C(SCCO)C(=O)c2ccccc21,97,111,97,i,100,72,104,111
